Inconclusive results are not listed. A call without a number means that no potency is given here. Values without a mark were called inactive. The source made the active and inactive calls. The call rests on the fitted dose curve; in most records, active means well fitted curve in the direction sought with a large enough effect; inconclusive means small, poorly fitted or top-dose-only effect, or another doubt; inactive means no such curve, though single readings can be large; an effect the other way counts as inactive or inconclusive.
Tests used:
[1] = system: CRL-7250; experiment: Cytotoxic Profiling of Annotated Libraries Using Quantitative High-Throughput Screening (AID 1296008); details: Five cell lines viability, CellTiter-Glo ATP luminescence, 48-72 h; max response: active compounds read low; further: nearly all actives have a fitted effect of over 60% in size; further: potency means the concentration at half of the fitted maximal effect
Summary of the method: (§1)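 Cells exposed to compounds for 48 or 72 hr at 37 degrees Celsius. Viability read as ATP-coupled luminescence with CellTiter-Glo after 10 min at room temperature.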

[2] = system: HEK293; experiment: as above; details: Five cell lines viability, CellTiter-Glo ATP luminescence, 48-72 h; max response: active compounds read low
Summary of the method: as §1

[3] = system: HaCat; experiment: as above; details: Five cell lines viability, CellTiter-Glo ATP luminescence, 48-72 h; max response: active compounds read low
Summary of the method: as §1

[4] = system: NIH3T3; experiment: as above; details: Five cell lines viability, CellTiter-Glo ATP luminescence, 48-72 h; max response: active compounds read low
Summary of the method: as §1

[5] = system: C33A; experiment: Primary qHTS to identify gynecologic anti-cancer compounds using libraries of approved drugs and bioactive compounds (AID 1345084); details: Gynecologic cancer cell panel viability, ATPlite luminescence, 48 h; series mostly up to 57.5 µM; further: nearly all actives have a fitted effect of over 55% in size; further: potency means the concentration at half of the fitted maximal effect
Summary of the method: (§2)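 Cells, 1,000 per well, were allowed to settle for 16 h at 37 C before compound addition. Five concentrations were tested for 48 h, and viability was read by ATPlite luminescence after 15 min at room temperature.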

[6] = system: CAOV3; experiment: as above; details: Gynecologic cancer cell panel viability, ATPlite luminescence, 48 h; series mostly up to 57.5 µM
Summary of the method: as §2

[7] = system: CASKI; experiment: as above; details: Gynecologic cancer cell panel viability, ATPlite luminescence, 48 h; series mostly up to 57.5 µM
Summary of the method: as §2

[8] = system: Es-2; experiment: as above; details: Gynecologic cancer cell panel viability, ATPlite luminescence, 48 h; series mostly up to 57.5 µM
Summary of the method: as §2

[9] = system: HeLa; experiment: as above; details: Gynecologic cancer cell panel viability, ATPlite luminescence, 48 h; series mostly up to 57.5 µM
Summary of the method: as §2

[10] = system: Hek293T; experiment: as above; details: Gynecologic cancer cell panel viability, ATPlite luminescence, 48 h, control line for the selectivity index; series mostly up to 57.5 µM
Summary of the method: as §2

[11] = system: JEG-3; experiment: as above; details: Gynecologic cancer cell panel viability, ATPlite luminescence, 48 h; series mostly up to 57.5 µM
Summary of the method: as §2

[12] = system: OV90; experiment: as above; details: Gynecologic cancer cell panel viability, ATPlite luminescence, 48 h; series mostly up to 57.5 µM
Summary of the method: as §2

[13] = system: HACAT; experiment: qHTS assay to identify novel small-molecules to repurpose for Merkel cell carcinoma treatment (AID 1296009); details: MCC and control cell lines, CellTiter-Glo viability, 72 h; at 44.8 µM (top of the series) unless noted; further: nearly all actives have a fitted effect of over 60% in size
Summary of the method: (§3)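 CellTiter-Glo luminescence after 72 hr compound exposure at 37 degree celsius gave cell viability. Libraries NPC and MIPE were run as 8- and 11-point dose responses; RLUs normalized to DMSO (negative) and no-cell (cytotoxicity) controls.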

[14] = system: NIH3T3; experiment: as above; details: MCC and control cell lines, CellTiter-Glo viability, 72 h; series mostly up to 44.8 µM
Summary of the method: as §3

SMILES: CC(/C=C/C(=O)NO)=C\[C@@H](C)C(=O)c1ccc(N(C)C)cc1
- Potency [1]: 2.91 µM (active)
- Potency [2]: 1.16 µM (active)
- Potency [3]: 0.92 µM (active)
- Potency [4]: 1.3 µM (active)
- Potency [5]: 3.55 µM (active)
- Potency [6]: 4.47 µM (active)
- Potency [7]: 1.58 µM (active)
- Potency [8]: 5.62 µM (active)
- Potency [9]: 3.55 µM (active)
- Potency [10]: 3.16 µM (active)
- Potency [11]: 1.41 µM (active)
- Potency [12]: 2.24 µM (active)

SMILES: Cc1ccc(NC(=O)c2ccc(CN3CCNCC3)cc2)cc1Nc1nccc(-c2cccnc2)n1
- max response [1]: -21.4%
- Potency [2]: 10.3 µM (active)
- outcome [3]: inactive
- outcome [4]: inactive
- outcome [13]: inactive
- Potency [14]: inactive
- Potency [6]: 22.4 µM (active)
- Potency [7]: 17.8 µM (active)
- Potency [8]: 15.8 µM (active)
- Potency [10]: 11.2 µM (active)
- Potency [11]: 17.8 µM (active)
- Potency [12]: 14.1 µM (active)

SMILES: CC(=O)O[C@@H]1C[C@@]23C[C@@]24CC[C@H](O[C@@H]2OC[C@H](O)[C@H](O)[C@H]2O)C(C)(C)[C@@H]4CC[C@H]3[C@]2(C)[C@@H](O)C34O[C@H](C[C@@H](C)[C@@H]3[C@@]12C)[C@@H](C(C)(C)O)O4
- max response [1]: 4.08%
- max response [2]: -6.78%
- outcome [3]: inactive
- max response [4]: 2.71%
- outcome [13]: inactive
- Potency [5]: inactive
- Potency [6]: inactive
- Potency [7]: inactive
- Potency [8]: inactive
- Potency [9]: inactive
- Potency [10]: inactive
- Potency [11]: inactive
- Potency [12]: inactive

SMILES: N#Cc1cc(-c2ccnc(Nc3ccc(N4CCOCC4)cc3)n2)ccc1OC1CCOCC1
- Potency [1]: 4.11 µM (active)
- Potency [2]: 7.31 µM (active)
- outcome [3]: inactive
- Potency [4]: 11.6 µM (active)
- outcome [13]: inactive
- Potency [5]: inactive
- Potency [7]: inactive
- Potency [8]: inactive
- Potency [9]: inactive
- Potency [10]: inactive
- Potency [11]: inactive
- Potency [12]: inactive

SMILES: COC(=O)Nc1cc(Nc2cc(NC3CC3)c3ncc(C#N)n3n2)c(Cl)c(N2CCN(C)CC2)c1
- Potency [1]: 9.33 µM (active)
- Potency [2]: 1.32 µM (active)
- Potency [3]: 0.741 µM (active)
- Potency [4]: 14.8 µM (active)

SMILES: CC(C)C[C@@H]1NC(=O)[C@@H]2C[C@@]34C[C@@H]5[C@@]6(C)CCCC(C)(C)C6CC[C@@]5(C)N(c5ccccc53)[C@H]4N2C1=O (some centres not stated)
- Potency [1]: 0.502 µM (active)
- Potency [2]: 0.796 µM (active)
- outcome [3]: inactive
- max response [4]: -3.44%
- outcome [13]: inactive [at 17.4 µM]
- Potency [6]: inactive
- Potency [9]: inactive

SMILES: COC(=O)c1cc2c(C(F)(F)F)cc(-c3ccccc3)cc2n1O
- max response [1]: -4.54%
- max response [2]: 0.379%
- outcome [3]: inactive
- outcome [4]: inactive
- outcome [13]: inactive
- Potency [14]: inactive
- Potency [5]: inactive
- Potency [7]: inactive
- Potency [8]: inactive
- Potency [9]: inactive
- Potency [10]: inactive
- Potency [11]: inactive
- Potency [12]: inactive

SMILES: O=C(Nc1ccc(Cl)cc1)C1CCCN(C(=O)c2cccc(-c3ccco3)c2)C1 (configuration not stated)
- Potency [1]: 13 µM (active)
- Potency [2]: 18.4 µM (active)
- max response [3]: -30%
- max response [4]: -26.4%
- Potency [5]: inactive
- Potency [6]: inactive
- Potency [7]: inactive
- Potency [8]: inactive
- Potency [9]: inactive
- Potency [10]: inactive
- Potency [11]: inactive
- Potency [12]: inactive

SMILES: CC(C)c1cc2c(N3CCN(C4=NCC(C)(C)S4)CC3)ncnc2s1
- Potency [1]: 3.66 µM (active)
- Potency [2]: 1.3 µM (active)
- outcome [3]: inactive
- max response [4]: -29.7%
- outcome [13]: inactive
- Potency [6]: inactive
- Potency [7]: inactive
- Potency [8]: inactive
- Potency [9]: inactive
- Potency [11]: inactive

SMILES: CC(=O)OC(C)(C)/C=C/C(=O)[C@](C)(O)[C@H]1C(O)C[C@@]2(C)[C@@H]3CC=C4[C@@H](C=C(O[C@@H]5O[C@H](CO)[C@@H](O)[C@H](O)[C@H]5O)C(=O)C4(C)C)[C@]3(C)C(=O)C[C@]12C (some centres not stated)
- outcome [1]: inactive
- max response [2]: -18.4%
- outcome [3]: inactive
- outcome [4]: inactive
- outcome [13]: inactive [at 17.4 µM]
- Potency [14]: inactive
- Potency [5]: inactive
- Potency [7]: inactive
- Potency [8]: inactive
- Potency [9]: inactive
- Potency [10]: inactive
- Potency [11]: inactive
- Potency [12]: inactive

SMILES: CC(C)=C1C[C@@]2(C)C(=CC1=O)CC[C@@H](OC(=O)/C(C)=C/CO)[C@@H]2C
- Potency [1]: 3.21 µM (active)
- Potency [2]: 1.28 µM (active)
- outcome [3]: inactive
- max response [4]: -20.7%
- outcome [13]: inactive
- Potency [6]: inactive
- Potency [9]: inactive
- Potency [10]: inactive
- Potency [11]: inactive
- Potency [12]: inactive

SMILES: CNc1cc2[nH]c(=O)n(-c3ccc(NC(=O)NS(=O)(=O)c4ccc(Cl)s4)cc3)c(=O)c2cc1F
- outcome [1]: inactive
- max response [2]: -0.0272%
- outcome [3]: inactive
- max response [4]: 2.24%
- outcome [13]: inactive
- Potency [5]: inactive
- Potency [6]: inactive
- Potency [7]: inactive
- Potency [8]: inactive
- Potency [9]: inactive
- Potency [10]: inactive
- Potency [11]: inactive
- Potency [12]: inactive

SMILES: C[C@@H]1CN(CC(=O)N2CC(C)(C)c3ncc(Cc4ccc(F)cc4)cc32)[C@@H](CN2CCOC[C@H]2C)CN1
- max response [1]: -4.83%
- max response [2]: -21.9%
- outcome [3]: inactive
- outcome [4]: inactive
- outcome [13]: inactive

SMILES: CS(=O)(=O)c1ccc(Oc2cc(F)cc(C#N)c2)c2c1[C@H](O)C(F)(F)C2
- outcome [1]: inactive
- max response [2]: 1.03%
- max response [3]: -0.258%
- max response [4]: -14.9%

SMILES: Cc1ccccc1C(C(=O)NC1CCCCC1)N(C(=O)Cn1cnc2ccccc21)c1cccc(F)c1 (configuration not stated)
- max response [1]: -31.4%
- Potency [2]: 16.4 µM (active)
- Potency [3]: 8.2 µM (active)
- Potency [4]: 18.4 µM (active)
- Potency [5]: inactive
- Potency [6]: inactive
- Potency [7]: inactive
- Potency [8]: inactive
- Potency [9]: inactive
- Potency [10]: inactive
- Potency [11]: inactive
- Potency [12]: inactive

— PubChem BioAssay (NCATS)
